Assay outcomes (PubChem)
FBA Mtb inh: Mtb FBA enzyme inhibitors, primary screen, biochemical, fluorescence, strain H37Rv. AID 588726, 2011. 360,000 compounds, 2.3% hits. inhibition, % at 1 µM. purified M. tuberculosis FBA, fluorescence read-out; in the data active = inhibition above about 27%
Target sequence (P9WQA3 whole entry, looked up): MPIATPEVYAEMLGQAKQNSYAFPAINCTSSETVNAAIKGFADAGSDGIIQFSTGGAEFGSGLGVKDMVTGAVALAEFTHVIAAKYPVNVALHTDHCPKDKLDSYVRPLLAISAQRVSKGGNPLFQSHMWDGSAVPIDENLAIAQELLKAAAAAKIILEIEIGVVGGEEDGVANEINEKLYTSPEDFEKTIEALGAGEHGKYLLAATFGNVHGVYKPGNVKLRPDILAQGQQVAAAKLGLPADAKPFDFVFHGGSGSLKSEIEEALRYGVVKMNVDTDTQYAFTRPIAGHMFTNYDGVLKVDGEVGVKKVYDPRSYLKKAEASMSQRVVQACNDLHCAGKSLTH
Vc quorum ag: inducers of Vibrio cholerae quorum light production without autoinducers, primary screen, BH1578 luxS cqsA deficient, single point; V. cholerae BH1578 lux reporter, luminescence, 6 h; activation, % at 18.7 µM; 350,000 compounds, 0.16% hits; AID 588436, 2011; in the data active = activation mostly above about 9.7%, no sharp cut-off
GDH-TPI counter-1: GDH-TPI coupling enzyme inhibitors, primary screen, artefact control for M. tuberculosis FBA inhibitor project, biochemical, absorbance, full deck | GDH-TPI coupled enzyme counterscreen, NADH absorbance | 360,000 compounds, 1.2% hits | inhibition, % at 4.8 µM
CCHF vOTU inh: CCHFV vOTU protease inhibitors, primary screen, biochemical, Pep-AMC substrate, fluorescence; inhibition, % at 11.5 µM; Crimean-Congo hemorrhagic fever virus L polyprotein viral ovarian tumor (vOTU) protease …; 370,000 compounds, 0.55% hits; AID 651958, 2012
Mtb FBA inh conf: M. tuberculosis aldolase blockers, biochemical, fluorescence, strain H37Rv, confirmation; shares compounds with FBA Mtb inh; purified M. tuberculosis FBA, fluorescence read-out; 5,600 compounds, 78% hits; inhibition, % at 1 µM; in the data active = inhibition above about 27%
GDH-TPI counter-2: GDH-TPI coupling enzyme inhibitors, artefact control for M. tuberculosis FBA inhibitor project, biochemical, fluorescence, high throughput. shares compounds with FBA Mtb inh. GDH-TPI coupled enzyme counterscreen. inhibition, % at 1 µM. 5,600 compounds, 81% hits; in the data active = inhibition above about 10%
GDH-TPI dose: GDH-TPI coupling enzyme inhibitors, dose response, artefact control for M. tuberculosis FBA inhibitor project, biochemical, fluorescence, IC50. shares compounds with FBA Mtb inh. GDH-TPI coupled enzyme assay, artifact counterscreen. IC50, µM. 170 compounds, 79% hits; call rule not given here
Each line names hits and unclear results; the compound was inactive in the other large screens (follow-up assays come after a bar, where shown). Compounds with a hit are over-represented: about 3.9% of the library has one in this group of screens. Rule as the data show it, unless noted: active = inhibition above about 30%; inactive = the rest.

CC1(C)CCC(=O)N2CC[C@H]3C[C@H](OC(=O)Nc4ccc(Br)cc4)C[C@@H]1[C@H]32	none
Cc1ccc(CNC(=O)c2ccccc2N)cc1	FBA Mtb inh 60 | Mtb FBA inh conf 80 | GDH-TPI counter-2 60
CC(=O)Nc1cc(-c2ccc(C(=O)N3CCOCC3)cc2)cn2c(-c3ccc(F)c(Cl)c3)cnc12	none
Nc1ccc(-c2nnc(-c3ccc(N)cc3)o2)cc1	FBA Mtb inh 74, GDH-TPI counter-1 36 | Mtb FBA inh conf 92 | GDH-TPI counter-2 82
Cc1cc(OCC(=O)N2CCC(C(N)=O)CC2)c2c(C)cc(=O)oc2c1	FBA Mtb inh 33 | Mtb FBA inh conf inactive | GDH-TPI counter-2 15
COc1cccc(/C=C/C(=O)OCC(=O)Nc2cccc(S(=O)(=O)NC3=NCCCCC3)c2)c1	FBA Mtb inh 36 | Mtb FBA inh conf inactive | GDH-TPI counter-2 inactive
N#Cc1ccc(CNc2cnccn2)cc1	FBA Mtb inh 69 | Mtb FBA inh conf inactive | GDH-TPI counter-2 inactive
CCOc1c2ccc(C(=O)NCc3cc(C(F)(F)F)cc(C(F)(F)F)c3)cc2nn1C	FBA Mtb inh 57 | Mtb FBA inh conf 60 | GDH-TPI counter-2 44
COCc1cc(C)nc(N2CCOCC2)c1C#N	FBA Mtb inh 31.5 | Mtb FBA inh conf 37.2 | GDH-TPI counter-2 36.6
CC(C)Oc1cccc(-c2cc(C(=O)NN3CCOCC3)c3ccccc3n2)c1	none
Cc1ccc(OCC(=O)Nc2ccc3c(c2)nc(CCN2CCC(C)CC2)n3C)cc1	none
O=C(COc1ccc(S(=O)(=O)N2CCOCC2)cc1)NCC1CCCO1 (stereo not given)	none
Cc1nc2sc3c(O)cc(=O)[nH]c3c2c(C)c1C	FBA Mtb inh 33.1 | Mtb FBA inh conf 73.3 | GDH-TPI counter-2 68.8
CN(Cc1ccccc1)C(=O)c1ccc([N+](=O)[O-])o1	none
OCCC1CN(C/C(Cl)=C/c2ccccc2)CCN1C1CCCC1 (stereo not given)	none
Cn1c2ccc(F)cc2c2ncn(Cc3ccccn3)c(=O)c21	FBA Mtb inh 27 | Mtb FBA inh conf 47 | GDH-TPI counter-2 41
Cc1cc(C)c(C(N)=O)c(Nc2ccc3c(c2)OCCO3)n1	none
O=C1CCCC(=O)N1CCCCCCN1C(=O)CCCC1=O	none
CCOC(=O)N1CCN(c2c(N3CCN(c4ccccn4)CC3)c(=O)c2=O)CC1	none
Cc1ccc(S(=O)(=O)c2cc3ccccc3nc2N)cc1	FBA Mtb inh 36 | Mtb FBA inh conf active | GDH-TPI counter-2 193
CN(C)c1ccc(-c2ccnc3c2CC(C)(C(=O)NCc2ccc(F)c(F)c2)O3)cc1 (stereo not given)	FBA Mtb inh 44 | Mtb FBA inh conf 103 | GDH-TPI counter-2 78
c1ccc(CNCCc2ccc3c(c2)OCO3)nc1	none
CC1CCN(S(=O)(=O)c2cn(CC(=O)Nc3cccc(C#N)c3)cn2)CC1	FBA Mtb inh 39 | Mtb FBA inh conf 80 | GDH-TPI counter-2 65
COCc1cc(C)[nH]c(=O)c1C#N	FBA Mtb inh 66.2 | Mtb FBA inh conf 53.4 | GDH-TPI counter-2 41.4
COc1ccc(-c2ccc3c(=O)cc(-c4ccsc4)oc3c2)cn1	FBA Mtb inh 48 | Mtb FBA inh conf inactive | GDH-TPI counter-2 inactive
CC(C)N=Cc1c(O)[nH]c2ccccc12	none
COc1ccc(N2CCCN(CC(=O)Nc3ccccc3C)CC2)cc1	none (no result: FBA Mtb inh, Vc quorum ag, GDH-TPI counter-1)
Cc1nnc(NC(=O)C2CC(=O)N(C(C)c3ccccc3)C2)s1 (stereo not given)	none
N#Cc1cccnc1N1CCC(C(N)=O)CC1	FBA Mtb inh 30.5 | Mtb FBA inh conf 49.6 | GDH-TPI counter-2 37.9
Cc1oc2cc3oc(=O)c(CC(=O)N[C@@H](C)C(=O)NC(Cc4ccc(Cl)cc4)C(=O)O)c(C)c3cc2c1C (stereo not given in full)	none
OCCn1nc2c3ccccc3nc-2n(-c2ccccc2)c1=S	FBA Mtb inh 30.7 | Mtb FBA inh conf 135.6 | GDH-TPI counter-2 116.4
Cc1cc(=O)oc2cc(NC(=S)NNC(=O)c3c(Cl)cnn3C)ccc12	FBA Mtb inh 83, GDH-TPI counter-1 35 | Mtb FBA inh conf 43 | GDH-TPI counter-2 28
Cc1ccc(S(=O)(=O)/N=C/N(C)C)cc1	none
Cc1ccc(-c2nc(CN3CCCCC3)cc(CN3CCCCC3)c2O)cc1	FBA Mtb inh 58.7 | Mtb FBA inh conf 143.6 | GDH-TPI counter-2 121.8
CN(C)CCNC(=O)c1cccc(-c2cccc3nccn23)c1	none
CCCCN(CC)CCNC(=O)c1cc2c(=O)n(CC)c3ccccc3c2s1	FBA Mtb inh 40 | Mtb FBA inh conf 176 | GDH-TPI counter-2 116
CCOC(=O)c1[nH]c2cc(OC)c(OC)cc2c1NC(=O)C(C)N1CCN(Cc2ccccc2)CC1 (stereo not given)	FBA Mtb inh 47 | Mtb FBA inh conf active | GDH-TPI counter-2 active
N#C/C(=N\Nc1ccc(Cl)c(Cl)c1)C(=O)C1CC1	FBA Mtb inh 65.7 | Mtb FBA inh conf inactive | GDH-TPI counter-2 inactive
CCC(O)CNc1nc(SC)nc2sc3c(c12)CCN(C)C3 (stereo not given)	FBA Mtb inh 84 | Mtb FBA inh conf inactive | GDH-TPI counter-2 inactive
CC(C)/C=N/Nc1nc2c(c(=O)n(C)c(=O)n2C)n1C	none
c1ccc(Nc2ccc(-n3ccnc3)nn2)cc1	FBA Mtb inh 69.0 | Mtb FBA inh conf 126.9 | GDH-TPI counter-2 139.8
COC(=O)c1nc2n(n1)C(c1cccc(Cl)c1)C1=C(CCCC1=O)N2 (stereo not given)	none
CCC1OC2(C)OC(=N)C1(C#N)C(C#N)(C#N)C2c1ccccc1 (stereo not given)	FBA Mtb inh 56 | Mtb FBA inh conf inactive | GDH-TPI counter-2 inactive | GDH-TPI dose 3.3
c1coc(-c2ccnc3ncnn23)c1	FBA Mtb inh 92.6 | Mtb FBA inh conf 93.6 | GDH-TPI counter-2 74.5
Cn1cccc1/C=N/NC(=O)c1ccc[n+]([O-])c1	none
O=C(CC1SC(N2CCCCC2)=NC1=O)Nc1ccc(C(=O)NCCc2ccc(F)cc2)cc1 (stereo not given)	none
Cc1cc(=O)oc2cc(OCC(=O)N3CCC(C(N)=O)CC3)ccc12	FBA Mtb inh 27 | Mtb FBA inh conf active | GDH-TPI counter-2 active
COc1ccc(-c2nc3ccc(C)cn3c2Cc2ccsc2)cc1OC	FBA Mtb inh 52 (no result: Vc quorum ag, GDH-TPI counter-1) | Mtb FBA inh conf 116 | GDH-TPI counter-2 73
O=C(O)CCCNC(=O)Cc1ccccc1	none
Cn1cnnc1Sc1ccc(/C=C(\CCC(=O)O)c2nc3ccccc3s2)cc1[N+](=O)[O-]	none
CN(C)/C=N/c1nc2nccc(-c3cccc(Cl)c3)n2n1	FBA Mtb inh 34 | Mtb FBA inh conf inactive | GDH-TPI counter-2 inactive | GDH-TPI dose 2.2
COc1ccc2oc(=N)c(-c3nnc4n3CCCCC4)cc2c1	FBA Mtb inh 32.4 | Mtb FBA inh conf inactive | GDH-TPI counter-2 inactive | GDH-TPI dose inactive
CCOC(=O)c1sc(C)c(C(=O)NCCCN2CCOCC2)c1N	none (no result: Vc quorum ag)
CN(c1ccccc1)S(=O)(=O)c1nnc(NC(=O)c2ccco2)s1	none
